# Source: PubChem BioAssay (University of Kansas High Throughput Screening Laboratory)
# Pf apPOL inh – Pf-apPOL inhibitors, biochemical, fluorescence | Plasmodium falciparum apicoplast DNA polymerase (apPOL) | Recombinant Pf-apPOL, molecular beacon fluorescence, 1.5 h | inhibition, % at 10 µM | actives 0.25% (n = 210,000) | AID 1794808, 2022
# mHTT CaM bind – mutant huntingtin-calmodulin interaction inhibitors – biochemical, AlphaScreen, primary screen; P42858; inhibition, % at 15 µM; AlphaScreen His-mHTT/GST-CaM binding, luminescence; actives 3.6% (n = 190,000); AID 1671202, 2021;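 note: 0% = both proteins with DMSO and 100% = one protein alone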
# * = called active by the depositor; · = no result shown; ! = repeats disagree. An excerpt weighted towards active compounds, which were near 3.5% of everything screened. Cut-off read from the data, not from the text of the source: active = inhibition above about 50%; inactive = the rest.
SMILES,Pf apPOL inh,mHTT CaM bind
CC(C)(C)c1ccc(OCNC(=O)c2ncn[nH]2)cc1,-1.5,73.0*
Fc1ccc2c(c1)[C@@H]1C=CC[C@@H]1[C@H](c1ccccc1Cl)N2,·,-4.3
O=C(Nc1cccc(C(F)(F)F)c1)C1CCC(CNS(=O)(=O)c2cccs2)CC1 (stereo not drawn),-1.2,-7.0
Cc1oc2c3c(ccc2c(=O)c1-c1ccccc1)OCN(CC1CCCO1)C3 (stereo not drawn),0.6,0.2
CC(=O)NC1=NN(C(C)=O)C2(S1)C(=O)N(C(C)=O)c1ccc(Br)cc12 (stereo not drawn),1.8,52.0*
CC(=O)N1CCc2sc(S(=O)(=O)NCc3ccc4c(c3)OCO4)cc2C1,-4.2,2.8
O=C1Nc2cc(C(=O)N3CCCCC3)ccc2SC1N1CCCC1 (stereo not drawn),-15.9,3.0
CCCC(=O)N(c1ccccc1)C1CC(C)Nc2ccccc21 (stereo not drawn),1.2,54.2*
CC1Cc2ccc(-c3cc(COC(=O)c4ccc5ccccc5n4)no3)cc2O1 (stereo not drawn),-5.7,-23.3
COc1ccc(C(CCN2CCCC(C)C2)c2c(OC)cc(OC)c3c(C)cc(=O)oc23)cc1 (stereo not drawn),-8.4,20.5
CC(=O)c1ccc2c(c1)C1C=CCC1C(c1ccc(Cl)cc1Cl)N2 (stereo not drawn),5.5,37.0
CCOC1=CC(=Cc2c(N)n3c(SCC)nsc3nc2=O)C=CC1=O,-1.8,8.0
Cc1cc2cc(CNC(=O)c3ccccc3[N+](=O)[O-])ccc2n1C,-13.2,24.6
OC(c1ccccn1)C1CCN(Cc2ccsc2)CC1 (stereo not drawn),-1.0,-0.6
CCOc1cc(N2CCOCC2)c(OCC)cc1N,-6.0,52.7*
N#CC1=C(N)Oc2n[nH]c(-c3cccs3)c2C1c1ccccc1F (stereo not drawn),2.7,13.0
O=[N+]([O-])c1cc(CN2CCN(c3ccccc3)CC2)c(O)c2ncccc12,1.5,100.3*
Cc1nc(CCNC(=O)C2CCCN2C(=O)c2ccccc2C)cs1 (stereo not drawn),-3.9,-1.6
Cc1cccc(-c2nc(C3CCN(S(=O)(=O)c4ccc(F)c(F)c4)CC3)no2)c1,-5.0,-6.9
COc1ccccc1CCC(=O)N1CCC2(C1)Nc1cccnc1NC2=NC(C)(C)C (stereo not drawn),-6.8,20.1
CCOc1ccc(NC(=O)NCC(O)c2ccc(C(F)(F)F)cc2)cc1 (stereo not drawn),-7.1,-15.2
O=C1C(Br)=C(Br)C(=O)c2ccccc21,15.0,100.0*
O=C(Nc1nccs1)c1ccc2nc(-c3ccco3)c(-c3ccco3)nc2c1,1.5,93.1*
O=S(=O)(C=Cc1ccccc1)N1CCN(c2ccc(F)cc2)CC1,-1.6,7.3
CC1Cc2ccccc2N1C(=O)c1ccc(Cl)cc1 (stereo not drawn),2.2,-39.4
SMILES,Pf apPOL inh,mHTT CaM bind
CCCCN1CCN(C(=O)c2cc3cn(C(C)C)cc3s2)CC1,-3.5,33.9
O=C(NCc1ccc(F)cc1)c1cc2n(n1)CCCN(Cc1cccc(F)c1)C2=O,2.2,6.2
N#Cc1c(NC(=O)c2ccc(Br)o2)sc2c1CCCC2,-2.1,-4.8
Fc1ccc(C2CC(c3ccccc3OC(F)F)n3ncnc3N2)cc1 (stereo not drawn),-3.2,16.0
COc1ccc(OC)c(NC(=O)c2cc3c(n2C)CCN(Cc2ccc(C)cc2)C3)c1,-4.8,78.3*
COc1ccc(N(CC(=O)N2CCN(C)CC2)S(=O)(=O)c2ccc(C)c([N+](=O)[O-])c2)cc1,-1.8,30.6
O=C(NC(Nc1ccccc1)C(Cl)(Cl)Cl)c1cc([N+](=O)[O-])cc([N+](=O)[O-])c1 (stereo not drawn),1.6,59.0*
Cc1ccccc1-c1noc(Cc2nnc(-c3ccccc3)o2)n1,-1.9,-29.8
Cc1noc(COC2CCN(C(=O)c3ccncc3)CC2)n1,-6.5,-0.6
CCc1ccc(C2CCC(C(=O)N3CCOCC3)CN2C(=O)COC)cc1 (stereo not drawn),0.3,5.6
Cc1c(Cc2ccc(Cl)cc2)c(NCCCn2ccnc2)n2c(nc3ccccc32)c1C#N,0.7,-5.0
O=S(=O)(NCCSCc1ccc(Cl)c(Cl)c1)c1ccc2c(c1)OCCO2,-6.0,50.6*
Oc1ccc(NCc2cccs2)cc1,-0.1,64.3*
COc1ccc(Oc2ccc([N+](=O)[O-])cc2-c2nc(CS(=O)(=O)Cc3ccc(F)cc3)no2)cc1,-6.1,·
COc1ccc(Cl)cc1C(=O)NCC1CCN(C2CCCC2)CC1,-8.6,-8.3
CCOC(=O)N1CCN(C(c2cccs2)c2c(O)cc(C)n(CC)c2=O)CC1 (stereo not drawn),2.4,-13.4
CCC(C)NC(=O)c1cnn2c(C)c(Cc3ccc(Cl)cc3)c(C)nc12 (stereo not drawn),4.9,26.0
COC(=O)CN1C(=O)C2CCCN2C(=O)c2ccccc21 (stereo not drawn),-1.6,-0.7
Brc1ncnc2nc[nH]c12,·,-5.5
COc1ccc(C2=NC3(CCN(CC(=O)Nc4cccc(OC)c4)CC3)NC2=O)cc1,1.5,4.1
CCOCC(=O)N1CC(c2nc(-c3ccc(F)cc3)no2)C2(CCOCC2)C1 (stereo not drawn),-5.1,5.4
CCc1cc(-c2n[nH]c(C)c2-c2ccccc2)c(O)cc1O,0.3,68.6*
CC(C)CNC(=O)N1CCC(Cc2nc3cccnc3n2CC(C)C)C1 (stereo not drawn),-0.3,6.3
O=C1OC(c2cccnc2Sc2ccc(Cl)cc2)=NC1=Cc1ccc(C(F)(F)F)cc1,7.4,·
Clc1ccccc1CN1CCc2c([nH]c3ccccc23)C1,-0.9,94.9*
SMILES,Pf apPOL inh,mHTT CaM bind
Cc1ccnc(N2CCC(C(=O)N3CCN(c4cccc(C(F)(F)F)c4)CC3)CC2)n1,-1.9,6.4
O=C(NC1CCCC1)c1ccc2ncc3c(=O)n(-c4ccc(Cl)cc4)[nH]c3c2c1,5.4,86.5*
CC1CCN(S(=O)(=O)c2ccc3[nH]cc(C(=O)NCc4cccnc4)c(=O)c3c2)CC1,-9.6,8.0
CSc1ccccc1C(=O)N1CCN(S(=O)(=O)C2CC2)CC1,3.4,1.2
O=C1C=C/C(=C/c2ccc(Br)o2)O1,·,5.0
N#Cc1c(C(F)(F)F)cc(-c2cccs2)nc1SCC(=O)Nc1ccccc1,12.2,-13.0
Cc1ccc(-c2noc(CCn3nc(-c4ccccc4)ccc3=O)n2)cc1,-0.5,17.2
COc1ccc(-c2csc(N)n2)cc1OC,-1.5,17.7
O=C(NCCN1CCCCC1)C1CCCN(c2cnn(Cc3ccccc3)c(=O)c2)C1 (stereo not drawn),-1.2,1.6
Cc1ccc(-c2csc(Nc3ccc(C(=O)O)cc3)n2)cc1C,-4.7,18.4
CCOc1cccc2sc(NC(=O)c3ccccc3Br)nc12,-1.0,-18.3
COc1ccc(-c2csc(Nc3ccc(N)cc3)n2)cc1,-2.4,87.7*
Cc1ccc2c(c1)-c1c(ssc1=S)C(C)(C)N2,·,52.5*
Cc1ccsc1C(=O)N1CCCC(c2nc(-c3ccccc3)n[nH]2)C1 (stereo not drawn),4.2,-1.5
O=C(CCc1nnc2ccc(-c3ccc(Cl)cc3)nn12)NCc1ccc(F)cc1Cl,-9.5,5.2
CNC(=O)N1CC(C)Oc2cc(C)ccc21 (stereo not drawn),-2.4,2.5
COc1cc(Br)c(CNCc2ccc3c(c2)OCO3)cc1OC,-2.1,-3.1
COc1ccc(/C=C2/C(=N)N3C(c4ccccc4)=CSC3=NC2=O)cc1Br,4.9,10.0
CC(C)(C)n1nc2c(c1NC(=O)COc1ccc(Cl)cc1)CSC2,5.5,57.0*
CCOc1cccc(CN2CCCCCC2)c1O,-3.0,4.8
CC(=O)N1CCN(c2nc3c(s2)CC(C(=O)Nc2ccccc2)CC3)CC1 (stereo not drawn),-0.9,27.5
O=C1NC(=Nc2ccccc2)S/C1=C/c1cc(I)ccc1O,-5.5,52.0*
COc1ccc2c(c1)CN(Cc1ccc(Cl)cc1)CO2,-9.3,12.0
